Pf apPOL block = Pf-apPOL DNA polymerase inhibition. inhibition, % at 10 µM. actives 0.25% (n = 210,000). Recombinant Pf-apPOL, molecular beacon fluorescence, 1.5 h. AID 1794808
mHTT CaM bind = inhibitors of human mutant huntingtin-calmodulin interaction. AlphaScreen His-mHTT/GST-CaM binding, luminescence. inhibition, % at 15 µM. actives 3.6% (n = 190,000)
Hits are given with their value; . = inactive; / = not tested or not shown; ! = not active in a repeat. The sample as a whole holds a higher share of hits than the screen did. Rule as the data show it: active = inhibition above about 50%; inactive = the rest.

SMILES	Pf apPOL block	mHTT CaM bind
CC1=NN(c2ccc(I)cc2)C(=O)/C1=C/c1ccc(N(C)C)cc1	.	57
COc1ccc(C2N=C(c3ccc4c(c3)OCO4)CC(c3ccccc3O)N2)cc1 (centres undefined)	.	.
O=C(c1ccc(F)cc1)N1CCC(n2c(-c3ccco3)nc3cccnc32)C1 (centres undefined)	.	.
Cn1cc(/C=C2\SC(=Nc3ccccc3)NC2=O)c2ccccc21	.	55
c1ccc(Cn2cnnc2C2CCCN(Cc3ccsc3)C2)cc1 (centres undefined)	.	.
COc1ccc(N=c2scc(-c3ccc(I)cc3)n2CCO)cc1	.	66
c1ccc(-c2nc(-c3ccncc3)cc(-c3ccccn3)n2)cc1	/	.
CS(=O)(=O)c1cccc(C(=O)Nc2nnc(-c3ccno3)o2)c1	.	94.7
Cc1cc[n+](C2C(c3ccc([N+](=O)[O-])cc3)C(C#N)=C(S)NC2(O)C2CC2)cc1 (centres undefined)	.	58
CSc1nnc2c(n1)OC(c1cc3c(cc1Br)OCO3)Nc1ccccc1-2 (centres undefined)	84.8	.
COc1ccc(/C=C2\C(=O)Nc3ccc(Br)cc32)c(OC)c1OC	.	100
COc1cccc(/C=C2/N=C(c3ccc(Br)cc3)OC2=O)c1OC	.	.
COCCCNC(=O)c1cnn2c(C)c(Cc3cc(C)ccc3C)c(C)nc12	.	.
CCCc1ccc(Oc2cn[nH]c2-c2ccc(O)cc2O)cc1	.	81.8
CCC(=O)Nc1ccc(O)c(-c2nc3cc(C)ccc3o2)c1	53.8	.
Cc1c(N=Cc2cc([N+](=O)[O-])c(Cl)cc2Cl)c(=O)n(-c2ccccc2)n1C	.	.
Cc1cccc(-n2nc(C)c3sc(N4CCCN(C(=O)c5ccccc5)CC4)nc32)c1	.	.
O=C(Cc1ccccc1)Nc1c2c(nn1-c1ccc([N+](=O)[O-])cc1)CS(=O)(=O)C2	.	.
CC(=O)Nc1cc(C(=O)N2CCN(c3cccc(C)c3)CC2)c2ccc(C)nc2c1	.	68
COc1cc(C=CC(=O)c2c(-c3ccccc3)c3cc(Cl)ccc3[nH]c2=O)cc(OC)c1OC	.	100.2
CC(=O)NC(c1ccccc1)c1cc([N+](=O)[O-])c2cccnc2c1O (centres undefined)	.	100.3
COc1cccc2cc(C(=O)Nc3nnc(Cc4ccc(Cl)s4)o3)oc12	.	.
Cc1ccc(Cl)cc1Nc1nnc(-c2cc3c(CO)cnc(C)c3oc2=O)s1	.	.
COCOCCn1cc(CN2CCS(=O)(=O)N(Cc3ccc(-c4ccc(C)cc4)cc3)C(CC(C)C)C2=O)nn1 (centres undefined)	.	.
Cc1ccc2c(c1C)-n1cccc1C1(CCN(C(=O)Cc3ccccc3Cl)CC1)N2	.	56
SMILES	Pf apPOL block	mHTT CaM bind
CC(C)n1c(=O)c(NCc2cccc(F)c2)nc2ccncc21	.	.
COC(=O)c1ccc2c(=O)n(Cc3ccc(F)cc3)c(N3CCCC3)nc2c1	.	.
COc1cc(-c2noc(C)c2/C=C/c2ccc(N)cc2)cc(OC)c1OC	.	52.7
N#C/C(=C\c1ccc2c(c1)OCO2)c1nc(-c2cccc(Br)c2)cs1	.	.
O=C(CSc1nnc(-c2ccco2)c(-c2ccco2)n1)Nc1ccc2c(c1)OCO2	.	75
Cc1cc(C)cc(N=C2NC(=O)/C(=C/c3ccccc3)S2)c1	.	.
CC(C)Cc1ccc(CN2C(C(C)C)C(=O)N(Cc3cn(CCC4OCCO4)nn3)CCS2(=O)=O)cc1 (centres undefined)	.	.
Cc1oc2cc3oc(=O)c4c(c3cc2c1-c1ccccc1)CCC4	.	.
Cc1cccc(NC(=O)CN2C(=O)C(c3ccccc3)=NC23CCCCC3)c1	.	.
Cc1cc([N+](=O)[O-])nn1CCCC(=O)Nc1ccc(F)c(Cl)c1	.	.
CNC(=O)c1ccc(Nc2nnc(-c3ccc(O)cc3)c3ccccc23)cc1	.	.
CCC1CN2C=NC(N3CCN(C(=O)Nc4ccc(OC)cc4C)CC3)=CC2=N1 (centres undefined)	.	.
Cc1ccc(OCC(=O)N2CCCC2c2nc(-c3cccc(C)c3)no2)cc1 (centres undefined)	.	80.4
Cc1cc(NC(=O)c2c[nH]c3ncccc23)ccc1F	.	.
Cc1ccccc1-n1nc2c(c1NC(=O)CCC1CCCCC1)CS(=O)(=O)C2	.	.
COc1ccccc1C(=O)N1CCCN(C2CCN(Cc3ccc(F)cc3)C2=O)CC1 (centres undefined)	.	.
CC(c1ccncc1)N(CCN(C)C)C(=O)Nc1ccc(Cl)cc1 (centres undefined)	.	.
COc1cc(OC)c(C2N(c3ccc(Cl)c(Cl)c3)C(=O)C3CCCN32)cc1OC (centres undefined)	.	97.8
COc1ccc(NC(=O)CN2CCN(C3c4ccccc4-c4ccccc43)CC2)cc1Cl	.	.
COc1ccc(OC)c(C2C(C(=O)Nc3ccccc3)=C(C)Nc3nnnn32)c1 (centres undefined)	.	.
CC(C)C(=O)OCCCN1C(=O)CCC12CCC(c1ccccc1)CC2 (centres undefined)	.	70
O=C(C=Cc1ccc(O)c(O)c1)NC(Cc1ccc(O)c(O)c1)C(=O)O (centres undefined)	.	/
COc1ccc(-c2[nH]ncc2Oc2ccccc2)c(O)c1	.	.
COc1ccc(-c2cc(C(=O)N3CCCC(C)C3)no2)cc1 (centres undefined)	.	.
O=C(Nc1cccc(F)c1)N1CC2CCCN2c2ccccc21 (centres undefined)	.	.
SMILES	Pf apPOL block	mHTT CaM bind
COc1cc(OC)c2c(-c3ccccc3)cc(=O)oc2c1C(CCN1CCCC(C)C1)c1ccc2c(c1)OCO2 (centres undefined)	.	100
Cc1nn(Cc2ccccc2)c(C)c1/C=C/c1onc(C)c1[N+](=O)[O-]	.	.
CC(C)N1C(=O)/C(=C/c2ccc(N(C)C)cc2)SC1=Nc1ccccc1	.	.
COc1cc(CN2CCN(c3cc(C)ccc3C)CC2)cc(OC)c1OC	.	.
COc1cc(O)c(C(CCN2CCCC2)c2ccc(N(C)C)cc2)c(OC)c1 (centres undefined)	.	60.5
CC(=O)c1c(-c2ccccc2)c2cc(Cl)ccc2[nH]c1=O	.	.
CN(C)CCNC(=O)C(=O)NCC1COC2(CCCCC2)O1 (centres undefined)	.	.
CCNc1cc(N2CCCC(CCC(=O)N3CCOCC3)C2)ncn1 (centres undefined)	.	.
Cc1ccnc(N2CCCC(C(=O)NCCCN3CCN(C)CC3)C2)n1 (centres undefined)	.	.
CSc1ccc(C=Nc2c(-c3ccco3)nc3ccccn23)cc1	.	80
C=CCCCC(=O)Nc1ccccc1Br	67	.
CCn1c(-c2ccc(OC)c(F)c2)csc1=Nc1ccccc1	.	72.0
Cc1ccc(CC(=O)O)cc1	.	/
CN(C)c1ccc(Nc2nc(-c3cccnc3)cs2)cc1	.	.
CN1CCc2cc(C(CNS(=O)(=O)c3ccc(Cl)s3)N3CCOCC3)ccc21 (centres undefined)	.	98.6
Cc1cccc(C(=O)Nc2c3c(nn2-c2cccc(C)c2C)CSC3)c1	.	.
O=C(NCc1cccnc1)c1nc2ccccn2c1-c1ccsc1	.	.
Cc1nn(Cc2ccc(Cl)c(Cl)c2)c(C)c1NC(=O)c1noc2c1CCCC2	.	100.1
COc1cc(/C=C2\C(=O)Nc3ccc(Br)cc32)cc(Br)c1O	.	100

Source: PubChem (University of Kansas High Throughput Screening Laboratory)
